Screening data from PubChem BioAssay.
PTAP TSG101 blk: blocks PTAP/TSG101 interaction to inhibit HIV-1 budding | Q99816 | Fluorescence polarization, FITC-PTAP peptide / Tsg101 binding | Potency, µM (series often up to 115 µM), inactives show top-dose activity change, negative = inhibition, hits mostly inhibitors | 340,000 tested, under 10 active | AID 493005; active means well fitted inhibition curve with a large enough effect in the main read-out, with a control signal flat, not every such curve was filed as active; inconclusive means small, poorly fitted or top-dose-only effect, or effect the other way, or a change in a side signal; inactive means no such curve, though single readings can be large or run the other way; further: potency means the concentration at half of the fitted maximal effect; % of control where 0% means no effect
Target sequence (Q99816 whole entry, looked up): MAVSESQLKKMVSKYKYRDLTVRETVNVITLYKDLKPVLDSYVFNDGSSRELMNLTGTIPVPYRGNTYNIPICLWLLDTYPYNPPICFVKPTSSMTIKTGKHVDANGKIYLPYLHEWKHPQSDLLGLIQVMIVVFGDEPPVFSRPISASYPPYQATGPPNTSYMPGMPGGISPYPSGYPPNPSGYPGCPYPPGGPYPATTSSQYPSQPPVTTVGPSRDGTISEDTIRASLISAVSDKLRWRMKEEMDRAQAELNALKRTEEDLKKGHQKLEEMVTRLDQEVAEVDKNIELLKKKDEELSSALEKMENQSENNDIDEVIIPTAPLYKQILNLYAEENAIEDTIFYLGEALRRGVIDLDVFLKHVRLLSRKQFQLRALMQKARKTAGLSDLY
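Fluorescence polarization binding of Tsg101 binding domain (10 uM final) to FITC-labeled PTAP peptide (50 nM final) in HEPES pH 7.5 buffer with NaCl, Tween 20, EDTA, TCEP. Compounds added before peptide; binding 20 min at RT.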
Tb PFK inh: T. brucei PFK enzyme inhibition | O15648 | T. brucei PFK, ADP-Glo luminescence | Potency, µM (titrated, usually from 57.5 µM), for inactives: at the top dose activity, negative = inhibition, actives largely listed as inhibitors | actives 0.17% (n = 330,000) | AID 485367; active means well fitted inhibition curve with a large enough effect; inconclusive means small, poorly fitted or top-dose-only effect, or effect the other way;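 further: potency means the concentration at half of the fitted maximal effect; 0% = uninhibited 1x PFK enzyme wells and -100% = no-enzyme wells; nearly all actives have a fitted effect of over 60% in size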
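Activity is normalized to no-enzyme wells (full inhibition) and 1.25 nM enzyme wells (no inhibition). Reaction: 0.5 mM F6P, 0.1 mM ATP, 45 min RT, ADP-Glo luminescence; concentration-response curves fitted and classed by quality.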
hERG WT inh: inhibitors of human wildtype KCNH2 potassium channel | Q12809 | U2OS, BacMam KCNH2, thallium flux FluxOr; active compounds read low | activity change, % at 1.84 µM | actives 0.37% (n = 340,000);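 active means maximum activity change below -70%; inconclusive means maximum activity change between -70% and -50%; inactive means maximum activity change above -50%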; further: on the % scale 0 is the no-effect control and ±100 the full control effect
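U2OS cells were transduced with wild-type KCNH2 virus (2.03 x 10^8 / mL) for 4 h at room temperature, then cultured overnight at 37 C. Thallium flux was read with FluxOr dye. Rate constants were normalized to DMSO controls.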
KCNH2 3.1 inh: KCNH2 3.1 (human) potassium channel inhibition | AID 720553 | U2OS KCNH2 3.1, thallium flux FluxOr; active compounds read low | activity change, % (tested at about 1.8 µM) | actives 0.95% (n = 340,000);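 active means maximum activity change below -70%; inconclusive means maximum activity change from -70% to -50%; inactive means maximum activity change above -50%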;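 further: thallium influx rate constant from kinetic fluorescence after stimulation buffer; on the % scale 0 is the no-effect control and ±100 the full control effect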
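Measured as rate of thallium-driven FluxOr signal in transduced U2OS cells carrying the 3.1 channel, read kinetically for 2 min upon stimulation; values are rate constants scaled to DMSO control wells.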
* = called active by the depositor; [ ] = another dose, or the depositor's remark. In the library only some 1.2% were active in any assay of this set; here they are far more common.

Screening COc1ccc(Cc2nnc(NCCO)[nH]c2=O)cc1OC returned PTAP TSG101 blk -1%, Tb PFK inh 3%, hERG WT inh -118* and KCNH2 3.1 inh 9.
For CC(C)CN(CC(C)C)C1=N/C(=C\c2ccco2)C(=O)N1c1ccccc1 the results were PTAP TSG101 blk -2%, Tb PFK inh 2%, hERG WT inh 7 and KCNH2 3.1 inh -2.
For CN(CCOc1ccc(Cl)cc1)CC(=O)Nc1ccc(OC(F)F)cc1 the results were PTAP TSG101 blk -2%, Tb PFK inh -14%, hERG WT inh -8 and KCNH2 3.1 inh -85*.
`c1csc(-c2nc(NCC3CCCO3)c3ccccc3n2)c1` (stereo not drawn) gave PTAP TSG101 blk -5%, Tb PFK inh -2%, hERG WT inh 7 and KCNH2 3.1 inh -6.
Screening CC1(C)CC(=O)C2=C(C1)O[C@@]1(c3ccsc3)Cc3cc(C#N)ccc3C2O1 returned Tb PFK inh -2%[11.5 µM].
For CCC(C(=O)NC1CCCCC1)n1c(SCc2ccccc2F)nc2ccncc21 (stereo not drawn) the results were PTAP TSG101 blk -5%, Tb PFK inh -1%, hERG WT inh 5 and KCNH2 3.1 inh -118*.
For COc1ccc([C@]23Cc4ccccc4C(O2)c2c(cc(C)n(Cc4ccccc4)c2=O)O3)cc1 the results were Tb PFK inh 1%[11.5 µM].
`CCN1CCN(CCNC(=O)c2ccc(/C=C3/Sc4ccccc4N(Cc4cccc(Cl)c4)C3=O)cc2)CC1` gave PTAP TSG101 blk 0%, Tb PFK inh 2%, hERG WT inh 3 and KCNH2 3.1 inh inconclusive.
Screening COc1cccc(-c2ccc(NC(=O)C3CCCN(Cc4cnc(C)n4C)C3)cc2)c1 (stereo not drawn) returned PTAP TSG101 blk -1%, Tb PFK inh -7%, hERG WT inh 26 and KCNH2 3.1 inh inconclusive.
O=C(Nc1ccc(F)c(F)c1)c1cc(S(=O)(=O)N2CCN(c3ccccn3)CC2)ccc1F was read as PTAP TSG101 blk -4%, Tb PFK inh 2%, hERG WT inh -30 and KCNH2 3.1 inh -78*.
For CNc1c2cccc(C)c2nc2c(C(=O)NCCN(C)C)cccc12 the results were PTAP TSG101 blk inconclusive, hERG WT inh -10 and KCNH2 3.1 inh 3.
For OCC1(CCOc2ccccc2)CCN(CC2=Cc3cc(Cl)ccc3OC2)CC1 the results were PTAP TSG101 blk -1%, Tb PFK inh -1%, hERG WT inh -33 and KCNH2 3.1 inh -72*.
For O=C(NCCOC(=O)C1COc2ccccc2O1)C1COc2ccccc2O1 (stereo not drawn) the results were PTAP TSG101 blk 1%, Tb PFK inh 0%, hERG WT inh 12 and KCNH2 3.1 inh -21.
Screening CC(=O)c1ccc(S(=O)(=O)N2CCN(c3ccnc4cc(Cl)ccc34)CC2)cc1 returned hERG WT inh -123* and KCNH2 3.1 inh -98*.
CC1CCCCN1CCCNC(=O)C1CCN(c2nnc(-n3cccc3)s2)CC1 (stereo not drawn) was read as PTAP TSG101 blk -4%, Tb PFK inh -8%, hERG WT inh 23 and KCNH2 3.1 inh -201*.
`CCOC(=O)N1CCN(C(=S)NC(=O)c2ccc(F)cc2)CC1` gave PTAP TSG101 blk -1%, Tb PFK inh -2%, hERG WT inh -5 and KCNH2 3.1 inh -73*.
`Cc1nn(CC(=O)NCCCN2CCC(Cc3ccccc3)CC2)c(=O)c2cc(-c3ccccc3)nn12` gave PTAP TSG101 blk -1%, Tb PFK inh 5%, hERG WT inh -87* and KCNH2 3.1 inh -103*.
`COC(=O)c1ccc(CN2CCC(CO)(CCOc3ccccc3)CC2)cc1` gave PTAP TSG101 blk -1%, Tb PFK inh 2%, hERG WT inh -5 and KCNH2 3.1 inh -97*.
For Cc1cn(C2CC(OC(=O)C(C)C)C(CO)O2)c(=O)[nH]c1=O (stereo not drawn) the results were PTAP TSG101 blk -1%, Tb PFK inh -7%, hERG WT inh 9 and KCNH2 3.1 inh 12.
Screening COc1ccc(CCN(C)CC(O)COC(c2ccc(F)cc2)c2ccc(F)cc2)cc1OC (stereo not drawn) returned PTAP TSG101 blk -6%, Tb PFK inh 1%, hERG WT inh -144* and KCNH2 3.1 inh -112*.
For Cc1ccc(S(=O)(=O)c2nnn3c2nc(NCCCN2CCCC2=O)c2ccccc23)cc1C the results were PTAP TSG101 blk -7%, Tb PFK inh -1%, hERG WT inh 5 and KCNH2 3.1 inh -9.
For O=C(NCCN1CCN(c2ccc([N+](=O)[O-])cc2)CC1)NCc1ccccc1 the results were PTAP TSG101 blk -7%, Tb PFK inh 1%, hERG WT inh -10 and KCNH2 3.1 inh -73*.
Screening NC(=O)CSc1oc(-c2ccco2)nc1S(=O)(=O)c1ccc(F)cc1 returned PTAP TSG101 blk -2%, Tb PFK inh -2%, hERG WT inh -18 and KCNH2 3.1 inh 8.
O=C(NCc1ccccc1)C12CN(Cc3ccccc3)CC1C(c1cccc([N+](=O)[O-])c1)=NO2 (stereo not drawn) was read as PTAP TSG101 blk 0%, Tb PFK inh 2%, hERG WT inh -32 and KCNH2 3.1 inh -15.
Screening O=C(CCS(=O)(=O)c1ccc(F)cc1)Nc1nc(-c2ccncc2)cs1 returned PTAP TSG101 blk -1%, Tb PFK inh 21µM*, hERG WT inh -1 and KCNH2 3.1 inh 4.
Screening O=S(=O)(c1ccc2ccccc2c1)N(CC(O)COCc1ccco1)c1ccccc1 (stereo not drawn) returned PTAP TSG101 blk -4%, hERG WT inh -31 and KCNH2 3.1 inh -11.
Screening CN1CCN(CCc2nc3cc(NC(=O)COc4ccccc4)ccc3n2C)CC1 returned PTAP TSG101 blk -3%, Tb PFK inh -1%, hERG WT inh 1 and KCNH2 3.1 inh -6.
`CCC(C)c1ccccc1N1CC(C(=O)Nc2ccc(C)c(S(=O)(=O)N3CCOCC3)c2)CC1=O` (stereo not drawn) gave PTAP TSG101 blk -2%, Tb PFK inh 7%, hERG WT inh -16 and KCNH2 3.1 inh -73*.
For CCCCCC(O)C=CC1C(O)CC(O)C1CC=CCCCC(=O)O (stereo not drawn) the results were hERG WT inh -14 and KCNH2 3.1 inh -16.
CCN1CCc2nc3ccccc3c(C(=O)Nc3ccc(F)cc3)c2C1 was read as PTAP TSG101 blk -3%, Tb PFK inh 0%, hERG WT inh inconclusive and KCNH2 3.1 inh -83*.
For Cc1ccccc1-c1csc(N)n1 the results were PTAP TSG101 blk -3%, hERG WT inh -1 and KCNH2 3.1 inh 3.
CCOc1ccc(CNCc2ccccc2Cl)cc1 was read as PTAP TSG101 blk -2%, Tb PFK inh 2%, hERG WT inh 16 and KCNH2 3.1 inh -1.
COc1cccc(CNCCc2c[nH]c3ccccc23)c1OCc1ccc(F)cc1 was read as PTAP TSG101 blk -4%, Tb PFK inh 1%, hERG WT inh 1 and KCNH2 3.1 inh -38.
